Measured values reported in the supplement of paper PMC8975748.
Structures can show the parent of a compound that is named as a salt.

These compounds were tested on Saccharomyces cerevisiae BY4741 SeMeCo community (assay: z-score of subpopulation abundance vs DMSO median, subpopulation auxotrophic for LM; higher = larger share of this subpopulation than in DMSO controls). Conditions: 10 µM; 24 h; SM minimal medium; subpopulation (auxotrophy): LM.
Description: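 Fluorescent four-plasmid SeMeCo (self-establishing metabolically cooperating S. cerevisiae BY4741 community; plasmids pH-mRuby2, pL-mWasabi, pU-eCFP, pM-TagRFP657) was grown 24 h in minimal SM medium with each Selleck FDA-approved drug at 10 µM in 384-well plates. Cells were fixed and imaged by high-content confocal microscopy. For each auxotrophic subpopulation (and the prototroph), a z-score gives the deviation from the DMSO vehicle-control population median.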

Compound	z-score of subpopulation abundance
C[C@@H]1O[C@@H](O[C@H]2C[C@@H](O)[C@]3(CO)[C@H]4[C@H](O)C[C@]5(C)[C@@H](C6=CC(=O)OC6)CC[C@]5(O)[C@@H]4CC[C@]3(O)C2)[C@H](O)[C@H](O)[C@H]1O [Ouabain]	-0.83
CC(=O)O[C@H]1C[C@@H]2CC[C@@H]3[C@H](CC[C@@]4(C)[C@H]3C[C@H]([N+]3(C)CCCCC3)[C@@H]4OC(C)=O)[C@@]2(C)C[C@@H]1[N+]1(C)CCCCC1 [Pancuronium dibromide]	-1.26
CN(C)[C@@H]1C(=O)C(C(N)=O)=C(O)[C@@]2(O)C(=O)C3=C(O)c4c(O)cccc4[C@@](C)(O)[C@H]3[C@H](O)[C@@H]12 [Oxytetracycline (Terramycin)]	-0.04
COc1ccc(C(CN(C)C)C2(O)CCCCC2)cc1 (centres undefined) [Venlafaxine HCl]	0.27
CN1[C@@H]2CC[C@H]1C[C@@H](OC(=O)C(CO)c1ccccc1)C2 (some centres undefined) [Atropine sulfate monohydrate]	-0.12
NCCc1c[nH]c2ccc(O)cc12 [Serotonin HCl]	-1.09
CCN1CC2(OC(=O)c3ccccc3NC(C)=O)CCC(OC)C34C1C(CC23)C1(O)CC(OC)C2CC4C1(O)C2OC (centres undefined) [Lappaconitine]	-0.33
CC(C)(O)C(Cl)(Cl)Cl [Chlorobutanol]	0.13
NCC(O)c1ccc(O)cc1 (racemic) [(+,-)-Octopamine HCl]	0
COc1ccc(C=O)cc1 [p-Anisaldehyde]	-0.17
O=c1[nH]c2ccccc2n1CCCN1CCC(n2c(=O)[nH]c3cc(Cl)ccc32)CC1 [Domperidone]	-0.04
CN(C)C(=O)Oc1cccc([N+](C)(C)C)c1 [Neostigmine Bromide]	0.26
Oc1cc(Cl)ccc1Oc1ccc(Cl)cc1Cl [Triclosan]	-2.25
C[N+]1(C)[C@@H]2C[C@@H](OC(=O)[C@H](CO)c3ccccc3)C[C@H]1[C@@H]1O[C@@H]12 [Methscopolamine]	-0.56
CN1[C@@H]2C[C@@H](OC(=O)[C@H](CO)c3ccccc3)C[C@H]1[C@@H]1O[C@@H]12 [Scopolamine HBr trihydrate]	-0.12
C#C[C@]1(O)C=C[C@H]2[C@@H]3CCC4=CC(=O)CC[C@@H]4[C@H]3CC[C@@]21CC [Gestodene]	0.29
CC[C@@H](C(N)=O)N1CCCC1=O [Levetiracetam]	-0.55

Compound	z-score of subpopulation abundance
Oc1cccc2cccnc12 [8-Hydroxyquinoline]	-0.41
CCN(CC)CCOC(=O)C(O)(c1ccccc1)c1ccccc1 [Benactyzine hydrochloride]	0.4
CCOC(=O)Nc1ccc(NCc2ccc(F)cc2)cc1N [Retigabine 2HCl]	0.17
COc1ccc(C(CN(C)C)C2(O)CCCCC2)cc1 (centres undefined) [Venlafaxine]	-0.51
C=C[C@H]1CN2CC[C@H]1C[C@H]2[C@H](O)c1ccnc2ccccc12 [Cinchonidine]	-0.08
CN[C@@H]1[C@@H](O)[C@@H](O[C@@H]2[C@@H](O)[C@H](O[C@H]3O[C@H]([C@@H](C)O)[C@@H](O)[C@H](O)[C@H]3N)[C@@H](N)C[C@H]2N)OC[C@]1(C)O [Geneticin (G418 Sulfate)]	0.61
Cc1cc(C(C#N)c2ccc(Cl)cc2)c(Cl)cc1NC(=O)c1cc(I)cc(I)c1O (centres undefined) [Closantel]	1.19
CN(C)[C@@H]1C(=O)C(C(N)=O)=C(O)[C@@]2(O)C(=O)C3=C(O)c4c(O)cccc4[C@@](C)(O)[C@H]3C[C@@H]12 [Tetracycline HCl]	-0.24
CC[C@H]1[C@@H]2C[C@H]3[C@@H]4N(C)c5ccccc5[C@]45C[C@@H]([C@@H]2[C@H]5O)N3[C@@H]1O [Ajmaline]	-0.31
Cn1cc(C2=C(c3cn(C4CCN(Cc5ccccn5)CC4)c4ccccc34)C(=O)NC2=O)c2ccccc21	-1.68
N#Cc1nn(-c2c(Cl)cc(C(F)(F)F)cc2Cl)c(N)c1[S+]([O-])C(F)(F)F (centres undefined) [Fipronil]	-0.79
C=CN1CCCC1=O.II [Povidone iodine]	-0.46
C=CC[C@]1(O)CC[C@H]2[C@@H]3CCC4=CC(=O)CCC4=C3C=C[C@@]21C [Altrenogest]	0.15
O=[N+]([O-])C(Br)(CO)CO [Bronopol]	-0.89
O=C(O[C@H]1C[N+]2(CCCOc3ccccc3)CCC1CC2)C(O)(c1cccs1)c1cccs1 [Aclidinium Bromide]	-0.14
CC(NC(C)(C)C)C(=O)c1cccc(Cl)c1 (centres undefined) [Amfebutamone (Bupropion) HCl]	-0.59
C[CH2][Hg][S]c1ccccc1C(=O)[O-].[Na+] [Thimerosal]	13.9
